# Out of some 360,000 compounds screened, about 7,500 (2.1%) were called active. Where a call stands in place of a potency, no number is given. Inconclusive results (about 8%) are left out. The call rests on the fitted dose curve; in most records, active means well fitted cell-killing curve with a large enough effect; inconclusive means small, poorly fitted or top-dose-only effect, or effect the other way, or another doubt; inactive means no such curve, though single readings can be large or run the other way. Many of the other results were omitted from the sample, so actives are more common in it than they were.
# Assay: qHTS for induction of synthetic lethality in tumor cells producing 2HG: qHTS for the HT-1080-IDH1KD cell line
# Conditions: HT-1080 IDH1 knockdown viability, ATP luminescence, 48 h; series mostly up to 46.1 µM
# Procedure, shortened: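 Using the IDH1-knockdown HT-1080 line run in the same batch and compound series as the NT line, viability after 48 h at 37 °C was determined by CellTiter-Glo luminescence and expressed as % activity.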
# Potency means the concentration at half of the fitted maximal effect.
row,Structure (SMILES),Potency
1,COc1ccc(NC(=O)N2Cc3ccccc3-n3nncc3C2)cc1,inactive
2,Cc1ncoc1C(=O)NCC1=C(c2cccc3ccccc23)C[C@@H]2CC[C@H]1N2Cc1ccco1,inactive
3,Cc1nc2nc(C)c(CCC(=O)N3CCC4(CC3)OCCO4)c(C)n2n1,inactive
4,O=P(OC1=CCCCC1)(c1ccccc1)c1ccccc1,inactive
5,O=c1c2ccccc2nc(/C=C/c2ccc(F)cc2)n1-c1ccccc1O,20.6 µM (active)
6,COC1=CC=C2[C@H]3Cc4ccc(OC)c5c4[C@@]2(CCN3C)C1O5 (stereo not given in full),inactive
7,CC(=O)Nc1ccccc1C(=O)OCC(=O)c1cccc2ccccc12,inactive
8,COP(=O)(NS(=O)(=O)c1ccccc1)OC,inactive
9,CC1CNCCN1c1ccc(Cl)cc1 (stereo not given),inactive
10,COc1cc(Cn2c(N)c(C(=O)NCc3ccco3)c3nc4ccccc4nc32)cc(OC)c1OC,8.91 µM (active)
11,CCOC(=O)[C@]12Cc3ccccc3[C@H]1N(C1CCCCC1)C(=O)c1cc(OC)ccc12,3.26 µM (active)
12,CNC(=O)O/N=C(\N)Cc1csc2ccccc12,inactive
13,COc1ccc(C(=O)CC2C(=O)N(C)C(=O)N(C)C2=O)cc1,inactive
14,C=CCN1C(=O)C2(C(C(=O)OCC)=C(N)Oc3c2c(=O)oc2ccccc32)c2ccccc21 (stereo not given),inactive
15,CCOC(=O)C1(c2ccccc2)CCN(CC(O)c2ccc(NC(C)=O)cc2)CC1 (stereo not given),inactive
16,c1ccc(N2Cc3ccccc3-n3nncc3C2)nc1,inactive
17,Cc1cccc(NC(=O)OC2CN3CCC2CC3)c1 (stereo not given),inactive
18,O=c1c2ccccc2nc(CBr)n1-c1ccc(Cl)cc1,inactive
19,CN(C)CC1Oc2ccccc2OC1(O)c1ccccc1 (stereo not given),4.61 µM (active)
20,CC(=O)Nc1ccc(C(=O)C(Cc2ccccc2)N(C)C)cc1 (stereo not given),inactive
21,CCOc1cccc(=NC2CCCCC2)c2c(C)[nH]c(C)c12,20.6 µM (active)
22,c1ccc(C(CN2CCCCC2)c2ccccc2)cc1,inactive
23,COc1ccc2c(c1O)-c1cccc3c1[C@@H](C2)N(C)CC3,inactive

row,Structure (SMILES),Potency
1,CC1=CC(=Cc2sc3ccccc3[n+]2C)C=C(C)O1,10.3 µM (active)
2,O=c1c2ccccc2nc(/C=C/c2ccco2)n1-c1ccccc1O,inactive
3,COc1ccccc1C1=NCc2nnc(CSC)n2-c2ccc(Cl)cc21,inactive
4,CN1CCN(Cc2ccc(OC(F)(F)F)cc2)CC1,inactive
5,CN1CCc2cc3c(cc2[C@H]1[C@@H]1OC(=O)c2c1ccc1c2OCO1)OCO3,inactive
6,CCOC(=O)[C@]12Cc3cc(OC)ccc3[C@H]1N(C(C)C)C(=O)c1ccccc12,16.4 µM (active)
7,O=C(NC1CCCCC1)N1Cc2cc(N3CCCCC3)ccc2-n2nncc2C1,inactive
8,c1cc2c(c(NC3=NCCCS3)c1)CCCC2,inactive
9,CC(CC(C#N)(c1ccccc1)c1ccccc1)N1CCCCC1 (stereo not given),inactive
10,CC1C(=O)OC2CCN3CC=C(COC(=O)C(C)(O)C1(C)O)C23 (stereo not given),inactive
11,Cc1cc2ccccn2c1C(C[N+](=O)[O-])c1c(F)cccc1Cl (stereo not given),10.3 µM (active)
12,O=C(NC(=S)N1C[C@H]2C[C@H](C1)c1cccc(=O)n1C2)c1ccc(F)cc1,inactive
13,O=C1C2(Cl)C3(Cl)C4(Cl)C(Cl)(Cl)C5(Cl)C3(Cl)C1(Cl)C5(Cl)C24Cl (stereo not given),16.4 µM (active)
14,Cc1ccc(-n2c(O)c(C=NCC3CCCO3)c(=O)[nH]c2=O)c(C)c1 (stereo not given),inactive
15,O=c1c2ccccc2[nH]c(=S)n1-c1cccc(Cl)c1,inactive
16,Cc1nc2ccccc2c(=O)n1-c1ccc(Cl)cc1Cl,inactive
17,C=C(C)C1(CCCC)C(=O)NC(=S)NC1=O,inactive
18,COC(=O)C1=C(c2ccc(OCc3ccccc3)cc2)C[C@@H]2CC[C@H]1N2C(=O)NCc1ccc(Cl)cc1,inactive
19,COC(=O)C1=C(c2ccc(OCc3ccccc3)cc2)C[C@@H]2CC[C@H]1N2C(=O)NCc1cccc(F)c1,inactive
20,CSc1nc2ccc(C)cc2c(=O)n1-c1cccnc1,inactive
21,COC(=O)C1=C(c2ccccc2)C[C@@H]2CC[C@H]1N2C(=O)NCc1ccco1,inactive
22,CC12CCC3C(CCC4CC(=O)CCC43C)C1CC(=NO)C2=O (stereo not given),inactive
